Laboratory results published in PubChem BioAssay AID485364 (National Center for Advancing Translational Sciences (NCATS), 2010).
In all, about 360,000 compounds went through this assay and about 11,000 (3.1%) were called active. Another 4% or so got no clear call; they are omitted. Calls follow the shape of the dose curve; as a rule, active = well fitted inhibition curve with a large enough effect; inconclusive = small, poorly fitted or top-dose-only effect; inactive = no such curve, though single readings can be large or run the other way. This excerpt belongs to a sample that is enriched for actives.

target: Schistosoma mansoni thioredoxin glutathione reductase (TGR) (UniProt Q962Y6); assay: qHTS Assay for the Inhibitors of Schistosoma Mansoni Peroxiredoxins; conditions: purified TGR, DTNB reduction, TNB absorbance 405 nm; series mostly up to 114 µM; activity change, negative = inhibition: at the top concentration; also: nearly all actives have a fitted effect of over 60% in size
Summary of the method: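 Kinetic colorimetric format: TGR-catalysed, NADPH-driven DTNB reduction monitored via TNB absorbance. Enzyme dispensed at 20 nM; compound exposure 15 min at room temperature before reaction start.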
% is scaled to controls: 0 for no effect and ±100 for the full control effect; potency is read from the fitted curve at half-maximal effect.

SMILES	activity change, negative = inhibition	Potency
Cc1c(NC(=O)/C=C/C(=O)O)cccc1[N+](=O)[O-]		50.1 µM (active)
CCOc1ccc(NC(=O)c2c(NC(=O)Cc3ccccc3)sc3c2CCC(C)C3)cc1 (stereo not given)	-1.16% (inactive)	
C#Cc1ccc([C@@H]2C=C(C(=O)O)O[C@H](OCCCCO)C2)cc1		39.8 µM (active)
Cc1cccc(CC(=O)Nc2cccc(-c3cn4cccnc4n3)c2)c1	8.23% (inactive)	
COc1ccccc1CN1CCNC(=O)C1CC(=O)N(C)CC1CCOCC1 (stereo not given)		50.1 µM (active)
Cc1ccc(CN2CCc3nc(N4CCN(C)CC4)ncc3C2)cc1	-3.55% (inactive)	
Cn1c(SCc2c(F)cccc2Cl)nnc1-c1cnccn1	-5.1% (inactive)	
Cc1ccc(C2=C/C(=C\c3cccnc3)C(=O)O2)cc1	-8.03% (inactive)	
CCOC(=O)c1c(NC(=O)c2ccc(S(=O)(=O)N3CCCC(C)C3)cc2)sc2c1CCN(C(C)C)C2 (stereo not given)	-4.43% (inactive)	
CCN(CC(=O)NCc1ccc(Cl)cc1)C(=O)c1c(C)noc1C	-9.68% (inactive)	
CC1CCC2(CC1)N=C(c1ccccc1)C(=O)N2CC(=O)Nc1ccc(F)c(Cl)c1 (stereo not given)	1.55% (inactive)	
O=[N+]([O-])c1cnc2ccc3ccccc3c2c1	3.12% (inactive)	
COc1ccc(NC(=O)CSc2nc3ccccc3n2CC(=O)N2CCCCC2C)cc1 (stereo not given)	8.71% (inactive)	
COc1ccc(OCC(=O)Nc2cccc(C(=O)OCc3cc(=O)n4nc(C)sc4n3)c2)cc1	-8.03% (inactive)	
O=C(CSc1oc(-c2ccccc2)nc1S(=O)(=O)c1ccc(Br)cc1)NC1CCCCC1	-3.74% (inactive)	
CSc1ccc(CCNC(=O)c2cnn(-c3ccccc3)c2-n2cccc2)cc1	5.93% (inactive)	
CCCCC1=CC2=CC(=O)C(C)(OC(=O)CC)C(=O)C2=CN1CCCOC(C)C (stereo not given)	-25.2% (inactive)	
O=C(NCC(c1ccco1)S(=O)(=O)c1cccs1)c1ccc(F)cc1 (stereo not given)		7.08 µM (active)
CC(NC(=O)c1cc(Sc2ccc(F)cc2F)nc2ccccc12)c1ccccc1 (stereo not given)	2.43% (inactive)	
C/C(CCC(=O)OC[C@H]1O[C@H](C#Cc2ccccc2)C=C[C@@H]1Oc1ccc(C)cc1)=N\OC[C@@H](O)[C@H]1O[C@@H]2OC(C)(C)O[C@@H]2[C@H]1O		2.51 µM (active)
COC/C=C/C1=CC2=CC(=O)C(C)(OC(=O)CCC(=O)OC)C(=O)C2=CO1 (stereo not given)		3.98 µM (active)
O=C(O)C1=C[C@H](c2cccs2)C[C@H](OCCCCO)O1		39.8 µM (active)
CCCCn1c(=N)c(S(=O)(=O)c2ccccc2)cc2c(=O)n3cccc(C)c3nc21	11.7% (inactive)	
O=C(Nc1cccc([N+](=O)[O-])c1)N1CCc2ccccc2C1	-15.1% (inactive)	

SMILES	activity change, negative = inhibition	Potency
COc1ccc(C(=O)c2oc3ccc(Br)cc3c2NC(C)=O)cc1	13.6% (inactive)	
Cc1ccc2c(c1)-c1c(cnn1CC(=O)Nc1ccccc1C#N)CO2	2.81% (inactive)	
CCCn1c(=N)n(CC(O)COc2ccccc2OC)c2ccccc21 (stereo not given)	4.68% (inactive)	
Cc1ccccc1CN1C[C@@H]2C[C@@H](c3cn(C)nc3-c3ccccc3)N3CCC[C@@]23C1=O		7.94 µM (active)
Cc1cc(N)n(-c2ccc(S(=O)(=O)N3CCCC3)cc2[N+](=O)[O-])n1		50.1 µM (active)
Cc1c(-c2ccccc2)cn2c1-c1ccc(C)n1CC2		35.5 µM (active)
COc1cccc(-c2n[nH]c3c2C(c2cccc(O)c2)N(C)C3=O)c1 (stereo not given)	-2.88% (inactive)	
O=S(=O)(NCC1OCCc2ccccc21)c1ccccc1 (stereo not given)	34.3% (inactive)	
CCOc1ccccc1-c1cc(C(=O)N2CCOCC2)c2ccccc2n1	6.44% (inactive)	
CCC(C)n1c(-c2cc(OC)c(OC)c(OC)c2)nc2nc3ccccc3nc21 (stereo not given)	7.25% (inactive)	
O=C(Cn1c(=O)n(Cc2cccs2)c(=O)c2cccnc21)Nc1ccc(F)cc1	-3.83% (inactive)	
CCS(=O)(=O)Nc1ccc(C2=NN(C(C)=O)C(c3cccs3)C2)cc1 (stereo not given)	4.07% (inactive)	
CNc1ccc(-c2nc(-c3ccco3)no2)cc1[N+](=O)[O-]	11.9% (inactive)	
COc1ccc(N2CCN(S(=O)(=O)c3ccc4c(c3)NC(=O)C(C)C(=O)N4)CC2)cc1 (stereo not given)	-0.727% (inactive)	
COc1ccc(C(CCN(Cc2ccc(OC)c(OC)c2)C(=O)CCl)c2ccccc2)cc1 (stereo not given)		8.91 µM (active)
Cc1cc(C)c(/C=C/c2onc(C)c2S(=O)(=O)N2CCC(C(=O)Nc3ccc(Cl)cc3C)CC2)c(C)c1	1.13% (inactive)	
CCc1ccccc1NC(=O)N1CCC2(CC1)Oc1ccccc1C(=O)N2Cc1ccccc1F	5.66% (inactive)	
CCOc1ccccc1C(=O)NCc1ccc2c(c1)CCN2C(=O)c1ccc(F)cc1	0.127% (inactive)	
COc1cc(Cl)c(C)cc1NC(=O)CSc1nnc(-c2cccnc2)n1Cc1ccco1		44.7 µM (active)
CC(=O)c1ccc(NC(=O)CSc2c(C(C)C)cnc3c2c(=O)n(C)c(=O)n3C)cc1	-3.63% (inactive)	
COc1ccc(Cn2ccn(Cc3cccc(OC)c3)c(=O)c2=O)cc1	-8.54% (inactive)	
Cc1ccc(N2C(=O)C3C4C=CC(CC4)C3C2=O)cc1Br (stereo not given)	-3.52% (inactive)	
COCCCN1C(=O)C(=O)/C(=C(/O)c2ccc(S(=O)(=O)N3CCOCC3)cc2)C1c1ccc(F)cc1 (stereo not given)	5.3% (inactive)	
CCCOC(=O)c1c(NC(=O)c2cc3nc(-c4ccc(OC)cc4)cc(C(F)(F)F)n3n2)sc2c1CCCC2	53.4% (inactive)	

SMILES	activity change, negative = inhibition	Potency
COc1ccc(NC(=O)CCNS(=O)(=O)c2ccc3c(c2)CCCC(=O)N3)cc1Cl	0.434% (inactive)	
Cc1ccc(NC(=O)c2oc3ccc(S(=O)(=O)N4CCCCC4)cc3c2C)cc1Cl	7.17% (inactive)	
O=C(O)CCn1cc(/C=C/C(=O)c2ccc(Cl)cc2)c(-c2cccc(Br)c2)n1	8.71% (inactive)	
CSc1nc(-c2ccccc2Cl)nc2c1Cc1c(CO)cnc(C)c1O2	-22.1% (inactive)	
Cc1cc(C)nc(SCc2nnc(SCC(=O)Nc3ncc(C)s3)n2Cc2ccco2)n1	-8.76% (inactive)	
CC(=O)n1c(C=Nc2ccccc2)c(O)c2ccccc21	-12.4% (inactive)	
CCc1nn(CC(=O)NCC(C)c2ccccc2)c(=O)c2cc3occc3n12 (stereo not given)	-3.19% (inactive)	
COc1ccc(C(=O)Nc2nonc2-c2ccc(OC)c(OC)c2)cc1Cl	-0.679% (inactive)	
COc1cccc(CNC(=O)c2ccc3c(c2)sc2nc(-c4cccc(OC)c4)cn23)c1	-0.0879% (inactive)	
CCOC(=O)c1cc2c(=O)n3ccccc3nc2n(CC2CCCO2)c1=NC(=O)c1ccc(C(C)(C)C)cc1 (stereo not given)		inactive
O=C(NC1CCCCC1)c1ccc2c(c1)N(Cc1ccc(Cl)cc1)C(=O)c1ccccc1S2=O (stereo not given)	-7.13% (inactive)	
CCc1ccc(N(CC)C(=O)CCn2cnc3onc(-c4ccc(F)cc4)c3c2=O)cc1	-0.879% (inactive)	
COc1ccc(CCNC(=O)C(=O)NCC(c2ccco2)S(=O)(=O)c2cccs2)cc1OC (stereo not given)		3.55 µM (active)
CC1CN(C(=O)N2CCC(C(=O)NCc3cccs3)CC2)c2ccccc2O1 (stereo not given)	6.75% (inactive)	
COc1ccc(N2CCN(c3cc(C)nc4nncn34)CC2)cc1	0.741% (inactive)	
CCOc1ccc(N(CC)S(=O)(=O)N2CCCC(C(=O)NCc3ccc(Cl)cc3)C2)cc1 (stereo not given)	2.95% (inactive)	
O=C(CSc1nc(-c2cccc(F)c2)[nH]c1-c1ccccc1)Nc1ccc2c(c1)OCO2	3.36% (inactive)	
Cc1ccc(C)c(N2CCN(CCCNC(=O)Nc3ccc(Cl)cc3)CC2)c1	-1.01% (inactive)	
CCN(Cc1ccccc1)Cc1c(O)ccc2c(=O)c(-c3ccc(Cl)cc3Cl)coc12	-29.1% (inactive)	
CN1CCN(C(CNC(=O)c2ccccc2F)c2ccc3c(c2)OCO3)CC1 (stereo not given)	-3.13% (inactive)	
COc1ccc(N2CCN(S(=O)(=O)c3ccc(-c4coc(C)n4)cc3)CC2)cc1	-15.6% (inactive)	
Cc1ccc(CNC(=O)CSc2c(C)cnc3c2c(=O)n(C)c(=O)n3C)cc1	7.12% (inactive)	
COC(=O)c1c(NC(=O)c2ccc(Cl)c(Cl)c2)sc2c1CCCC2	-1.51% (inactive)	
CCOC(=O)N1CCC(NC(=O)c2cnn(-c3cccc(C)c3)c2C2CCN(C(=O)OC(C)(C)C)CC2)CC1	-12.9% (inactive)	

SMILES	activity change, negative = inhibition	Potency
CCOc1ccc(CCNC(=O)Cn2nc(CC)n3c(cc4sc(CC)cc43)c2=O)cc1OCC	0.777% (inactive)	
Cc1cc(NC(=O)CN2CCCC(C)C2)n(-c2nc3ccccc3s2)n1 (stereo not given)		12.6 µM (active)
O=[N+]([O-])c1cc(S(=O)(=O)N2CCCC2)ccc1NN=C1CCCC1	-14.2% (inactive)	
CCOC(=O)C1CCCN(CC(=O)Nc2cc(C)c3c(=O)oc4ccccc4c3n2)C1 (stereo not given)	3.8% (inactive)	
Cc1ccc(CN2CCC(CNC(=O)c3cnn(-c4ccc(C)cc4)c3C3CCN(C(=O)OC(C)(C)C)CC3)CC2)cc1	-11.7% (inactive)	
Fc1ccccc1C(c1nnnn1Cc1ccc2c(c1)OCO2)N1CCN(Cc2ccccc2)CC1 (stereo not given)	-21.9% (inactive)	
O=[N+]([O-])c1ccccc1NCc1ccc(Cl)cc1	-16.6% (inactive)	
CCCn1c2ccccc2c2cnn(CC(=O)NCC3CCN(Cc4ccc(C)cc4)CC3)c(=O)c21	-1.8% (inactive)	
Cc1nc(-c2ccc(Cl)cc2)sc1C(=O)CBr		39.8 µM (active)
O=C(NN1C(=O)C2C3C=CC(O3)C2C1=O)c1ccccc1 (stereo not given)		20 µM (active)
O=C(CSc1ccsc1[N+](=O)[O-])N1CCCCC1		31.6 µM (active)
Cc1nn(-c2ccccc2)c(Cl)c1/C=C/C(=O)c1ccc(O)cc1	-14.4% (inactive)	
CCCCN(CC)C(=O)c1ccc2c(c1)OCO2	24.1% (inactive)	
C#CCOc1ccc(C2CC(=O)Nc3c2c(C)nn3-c2nc(C)cc(C)n2)cc1 (stereo not given)	-14.6% (inactive)	
O=C(NNC(=O)C1CCC1)c1ccccc1	49.6% (inactive)	
COc1cccc(NC(=O)N2CCCC2C(=O)NC2CCCCC2)c1 (stereo not given)	4.18% (inactive)	
COc1ccc(S(=O)(=O)NCC(c2ccc(N(C)C)cc2)N2CCc3ccccc32)cc1OC (stereo not given)	-6.35% (inactive)	
Cn1sc(=O)c2cc(S(=O)(=O)NC3CC3)ccc21		1.58 µM (active)
CC(=O)c1ccc(-c2nnc(CCC(=O)N(C)Cc3cnc4ccccn34)o2)s1	-14.4% (inactive)	
Oc1c(CN2CCCC2)cc(COCc2ccccc2)c2cccnc12		22.4 µM (active)
Cc1ccc(S(=O)(=O)Cn2nnnc2CN2CCN(Cc3ccc4c(c3)OCO4)CC2)cc1	5.87% (inactive)	
COC(=O)C1=C(C)N(C(C)c2ccccc2)C(=O)/C1=C\c1ccco1 (stereo not given)		31.6 µM (active)
Cc1c(Cl)cccc1NC(=S)NCc1ccc2c(c1)OCO2	3.48% (inactive)	
